SMILES strings stand for the structures. The campaign covered roughly 69,000 compounds. About 8,600 (12%) showed an effect of 50% or more. The list comes from a sample in which strong results are over-represented; it also holds similar structures and randomly drawn compounds.

This assay relates to Plasmodium berghei. Description: Screen against P. berghei liver stage (PbLuc), transformed with Luciferase, at 10uM. The conditions noted are these: tested at 10 uM. It is filed as functional, HepG2.
For `CC(=O)N1CCN([C@@H]2CCC[C@@H](NC(=O)c3cccnc3)[C@H]2O)CC1`, the INHIBITION is on record as 8.53%.

As to `CN1CCN(Cc2cn3c(n2)CN(Cc2cccnc2)CC3)CC1`, the INHIBITION stood at 30.7%.

`CCc1ccc(C(CNC(=O)c2c(C)noc2C)N(C)C)cc1` (stereo not drawn): the INHIBITION came to 58.9%.

As for `CNC(=O)c1[nH]nc2ccc(I)cc12`, the INHIBITION came out at 77.7%.

Regarding `CCOCC1CN(C(=O)Cc2ccccn2)Cc2c1cnn2C` (stereo not drawn), the INHIBITION was 26.4%.

Turning to `COc1ccc(C(C)n2ccnc2-c2cc3n(n2)CCCNC3)cc1F` (stereo not drawn), the INHIBITION was -2.34%.

In the case of `Cc1cccnc1CN1CCCCC1c1ccn2ccnc2n1` (stereo not drawn), the INHIBITION is recorded as 45.6%.

Turning to `O=C(CSCCN1CCOCC1)N1CCCCCC1`, the INHIBITION worked out at 44.1%.

Turning to `Cc1c2ncn(CC(=O)c3ccccc3)c(=O)c2nn1C`, the INHIBITION is listed as 14.9%.

As to `CCc1cnc(CN(C)C(C)C(=O)N2CCc3ccccc3C2)s1` (stereo not drawn), the INHIBITION was found to be 62%.

As for `CC1CN(C)c2ccccc2CN1C(=O)c1cscn1` (stereo not drawn), the INHIBITION came to -4.15%.

Consider `CC(C)n1nc(Cn2cccc2)c2c1CN(C1CCOCC1)C2`, for which the INHIBITION is 23.3%.

As for `CCN1CCN(C(=O)C2CCCc3[nH]ncc32)CC1` (stereo not drawn), the INHIBITION came out at -24.9%.

Take `CN(Cc1nnc2n1CCC2)C(=O)c1ccc2c(c1)CCO2`: the INHIBITION stood at 26.4%.

`CS(=O)(=O)N1CCO[C@@H]2CN(Cc3ccc(F)cc3)CC[C@@H]2C1`: the INHIBITION is listed as 10.5%.

Regarding `CN(CC(O)C(F)(F)F)C(=O)Nc1cccc(N2CCCC2)c1` (stereo not drawn), the INHIBITION is recorded as -16.4%.

Turning to `COc1ccc2c(c1)CN(C)C(=O)CCN2CC(O)C(C)(C)C` (stereo not drawn), the INHIBITION amounted to 17.7%.

For the compound `Cc1ccc(CNCC2Cn3nncc3CO2)o1` (stereo not drawn), the INHIBITION worked out at 43.9%.

On to `CC(C)c1ccc(CNC(C)c2ccc(S(=O)(=O)N(C)C)cc2)cc1` (stereo not drawn), for which the INHIBITION is 52.3%.

In the case of `c1ccc(-c2nnc(N3CCCC4(CCOC4)C3)s2)cc1` (stereo not drawn), the INHIBITION amounted to 56.5%.

In the case of `CCn1cc(CN2CCN(Cc3cccc(OC)c3)C(=O)C2)cc1C#N`, the INHIBITION was found to be 56.3%.

As for `CS(=O)(=O)NCc1cnc2n1CCN(Cc1ccco1)CC2`, the INHIBITION was 38.5%.

On to `Cc1ccc(C2COCCN2C(=O)c2ccc(N(C)C)cc2)o1` (stereo not drawn), for which the INHIBITION came out at -0.79%.

In the case of `CC(C)(C)c1cc(NC(=O)CN2CCC(N3CCNC3=O)CC2)on1`, the INHIBITION is listed as 3.73%.

On to `COCCN(C)C[C@@H]1CN(c2nc(C)cc(C)n2)C[C@@H]1CO`, for which the INHIBITION turned out to be 32.2%.

Turning to `Cn1cc(CN2CCCCC2c2ccc(-c3cnn(C)c3)nc2)cn1` (stereo not drawn), the INHIBITION was 25.8%.

On to `CCOc1ccc2ccccc2c1CNCC1CCNCC1`, for which the INHIBITION amounted to 49.2%.

Consider `Cn1ccc(C(=O)N2CCC(c3cc(CCO)n(C)n3)C2)n1` (stereo not drawn), for which the INHIBITION was determined as -3.94%.

Turning to `O=C(C1CCCO1)N1CCc2ncnc(NC3CCC3)c2CC1` (stereo not drawn), the INHIBITION worked out at -29.5%.

Regarding `CCOc1ccc(C#N)cc1NCC(=O)OC`, the INHIBITION came out at -38.7%.

Consider `Cc1cc(CN2CCN(Cc3cnc4c(c3)c(C)nn4C)CC2)on1`, for which the INHIBITION is recorded as 11.5%.

Regarding `CN1C[C@H](O)[C@]2(CCN(Cc3ccc(F)c(F)c3)C2)S1(=O)=O`, the INHIBITION is reported as 54%.

As for `Cc1cc(C)nc(N2CCC(NCCSc3nnnn3C)CC2)n1`, the INHIBITION is 35.1%.

On to `O=c1[nH][nH]c2cn(-c3ccc(F)cc3)c(=O)n12`, for which the INHIBITION was determined as 26.6%.

Regarding `CCC(CNC(=O)NC1CCN(C)CC1)Oc1ccccc1Cl` (stereo not drawn), the INHIBITION stood at 89.6%.

For `CC(C)n1ccnc1C1CCCN(c2ccccn2)C1` (stereo not drawn), the INHIBITION is 24.6%.

Turning to `CCCn1c(C)c(CC(=O)N(C)CC(=O)OC)c2c1CC(C)(C)CC2=O`, the INHIBITION was 4.25%.

Take `CC(c1ccccn1)N(C)Cc1ccc(-n2ccnc2)cc1` (stereo not drawn): the INHIBITION was 37.6%.

`COCCCNC(=O)C(C)(C)N(C)C1CCCC1`: the INHIBITION worked out at 72.1%.

As for `COc1ccc(-n2cc(CNC(=O)c3cscn3)nn2)cc1`, the INHIBITION was -27.3%.

Consider `Cc1cc(C)c2[nH]c(C(=O)NCCN3CCOC3=O)c(C)c2c1`, for which the INHIBITION worked out at 24%.

Take `Cn1cnc2c(N3CCCC3)nc(C3CCNCC3)cc21`: the INHIBITION is reported as 32.7%.

As to `Fc1ccccc1CN1CCCC(NC2CCOCC2)C1` (stereo not drawn), the INHIBITION was determined as 49.4%.

With `CCn1cc(C(=O)n2nc(C)cc2C)c(S(=O)(=O)N2CCCCC2)n1`, the INHIBITION is 29.7%.

As to `O=C(c1ccncc1F)N1CCCC(c2nccn2CC2CCC2)C1` (stereo not drawn), the INHIBITION was 36.8%.

Take `O=C1C[C@@H]2CC[C@H](CN1)N2C(=O)CCc1ccccc1`: the INHIBITION was 11.2%.

Regarding `CCc1ccc(C(=O)N2CCCCC2CNS(C)(=O)=O)o1` (stereo not drawn), the INHIBITION was -23.5%.

With `CN(C)C(=O)N1CCN(C(=O)c2ccn3ccnc3c2)CC1`, the INHIBITION is 7.97%.

On to `COC(=O)c1cccc(CNC(=O)CCC(F)(F)F)c1`, for which the INHIBITION is listed as 4.68%.

As for `Cc1nnc(NC(=O)CN2CCc3nn(C)c(=O)cc3C2)s1`, the INHIBITION was found to be 62.9%.

Regarding `COCC(=O)NCCC(=O)N1CCN(S(=O)(=O)c2cccc(Br)c2)CC1`, the INHIBITION was 63.8%.

As to `CC(C)OCc1cccc(NC(=O)N(C)Cc2ncnn2C)c1`, the INHIBITION was 45.8%.

As to `CN(C)[C@@H]1CCN(c2ncc(F)cn2)[C@H]1Cc1ccncc1`, the INHIBITION is -42.9%.
